Assay outcomes from PubChem BioAssay.
The list is not random: actives were taken first. Their share in the collection is about 2.7%.
TRPM1 prom inh: inhibitors of MITF-driven TRPM1 promoter in melanoma cells; SK-MEL-5 TRPM1 promoter luciferase, 24 h; inhibition, % at 12.5 µM; 330,000 compounds, 0.83% hits; AID 488899;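 active means mean inhibition across replicates of 60% or more, whatever share of single replicates reaches that level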
Peg3 promoter: inhibitors of Peg3 promoter. 360,000 compounds, 1.7% hits. HeLa PEG-Prom luciferase reporter, luminescence, overnight. inhibition, % at 20 µM. AID 588405;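 active means inhibition of at least 50% at 20 µM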
Shn3 3UTR inh: inhibitors of Schnurri-3 3'UTR reporter in osteoblasts. 360,000 compounds, 0.52% hits. inhibition, % at 12.5 µM. Clone20 osteoblast Shn3 3'UTR firefly luciferase, 24 h;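 active means mean inhibition of at least 75% with every replicate also reaching 75%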;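 further: 0% = median of neutral control wells and 100% = pilot-screen positive control compound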
KKLEB cytotox: counter-screen for CF NF-kB inhibitors: cytotoxicity; KKLEB CF airway cells viability, ATPlite luminescence, overnight; active compounds read low; cells stimulated with P. aeruginosa culture filtrate; activity change (cytotoxicity), % at 5 µM; 360,000 compounds, 0.36% hits;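 active means corrected activity change at or below -50% at 5 µM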
CF NFkB inh: inhibitors of cystic fibrosis induced NF-kB; KKLEB NF-kB-GFP reporter, PAF-induced, GFP fluorescence overnight; inhibition, % at 5 µM; 360,000 compounds, 0.86% hits; AID 588850;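 active means at least 50% inhibition at 5 µM, scaled per plate between neutral and stimulator controls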;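 further: PAF is a Pseudomonas aeruginosa culture filtrate used as stimulus; plate controls were PAF-stimulated DMSO wells for no effect and unstimulated DMSO wells for full effect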
HIF-2a block: inhibitors of HIF-2a | 786-0 RCC cells HIF-2a reporter, luciferase luminescence, overnight | inhibition, % at 18.8 µM | 360,000 compounds, 0.72% hits;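 active means inhibition of the luminescence signal of 40% or more relative to plate controls, in a single-dose primary screen at 18.75 µM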
Mdm2-MdmX confirm: confirmation of inhibitors of human Mdm2/MdmX interaction, set 2; AID 504601; 740 compounds, 99% hits; SaOS-2 split-luciferase Mdm2/MdmX complementation, luminescence; shares compounds with HIF-2a block; inhibition, % at 8 µM;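 active means mean inhibition of the luminescence signal across two replicates at or above 26 percent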
HIF-2a conf: confirmation of HIF-2a inhibitors; 1,800 compounds, 56% hits; 786-0 RCC cells, HIF-2a luciferase reporter luminescence, overnight; shares compounds with HIF-2a block; inhibition, % at 18.8 µM; AID 651580;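 active means mean inhibition across four replicates of at least 40 percent at the single tested concentration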
HIF-1a cs: HIF-1a inhibition counter-screen for HIF-2a hits; shares compounds with HIF-2a block; MiaPaCa-2 HIF-1a luciferase reporter, desferoxamine, overnight; inhibition, % at 18.8 µM; 1,800 compounds, 72% hits; AID 651589;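 active means mean inhibition of the reporter signal across four replicates at the single tested dose of 50% or more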
Numbers without * were called inactive.

Results for COc1ccc(C(=O)Nc2nc3ccccc3[nH]2)cc1 ?
TRPM1 prom inh: 44; Peg3 promoter: 41; Shn3 3UTR inh: 17; KKLEB cytotox: -29; CF NFkB inh: 11; HIF-2a block: 49*; HIF-2a conf: 64*; HIF-1a cs: 68*

Results for COC(=O)[C@@]12C[C@@H](CC(=O)NCCc3ccccc3OC)C(=O)N(Cc3ccccc3)C1=CCC(C)(C)C2 ?
HIF-2a block: -36

What do the screens show for `O=C(NC1CCCCC1)c1n[nH]c2c1CCCCC2`?
Peg3 promoter: 56*; Shn3 3UTR inh: 48; KKLEB cytotox: -33; CF NFkB inh: 4; HIF-2a block: 44*; HIF-2a conf: 75*; HIF-1a cs: 74*

Results for Cc1ccc(S(=O)(=O)O/N=C2\CCCc3ccccc32)cc1 ?
TRPM1 prom inh: 10; Peg3 promoter: 11; Shn3 3UTR inh: 1; KKLEB cytotox: 5; CF NFkB inh: 1; HIF-2a block: 11

How did CCCCC[C@@H](C)N1C[C@@H](COCc2ccccc2)Oc2cc(N3CCC[C@@H]3COC)ccc2S1(=O)=O do in these assays?
HIF-2a block: -28

What do the screens show for `Cc1ccc(C(=O)O/N=C(\N)c2ccccn2)c(C)c1`?
TRPM1 prom inh: 96*; Peg3 promoter: 106*; Shn3 3UTR inh: 96*; KKLEB cytotox: -46; CF NFkB inh: 30; HIF-2a block: 89*; Mdm2-MdmX confirm: 101*

What do the screens show for `CC(C)(C)NC(=O)C1C(c2ccc(C(F)(F)F)cc2)=Nc2ccccc2N1C(=O)c1cccc(C(F)(F)F)c1` (stereo unspecified)?
HIF-2a block: 1

Results for COc1cc(OC)cc(-c2nnc(Nc3nc4c(F)cccc4s3)o2)c1 ?
TRPM1 prom inh: 7; Peg3 promoter: -18; Shn3 3UTR inh: 18; KKLEB cytotox: -1; CF NFkB inh: 7; HIF-2a block: 72*; HIF-2a conf: 85*; HIF-1a cs: -23

How did CCn1c(SCC(=O)c2cc(OC)ccc2OC)nnc1C(C)C do in these assays?
TRPM1 prom inh: -13; Peg3 promoter: 3; Shn3 3UTR inh: -10; KKLEB cytotox: 3; CF NFkB inh: -9; HIF-2a block: 5

What do the screens show for `CN(C)CCNC(=O)c1cccc2[nH]c(-c3ccncc3)nc12`?
TRPM1 prom inh: 15; Peg3 promoter: 41; Shn3 3UTR inh: -4; KKLEB cytotox: 20; CF NFkB inh: -50; HIF-2a block: 38

Results for O=C1NC[C@@H](CCCCN2C[C@H](Cc3ccccc3)N(CCc3ccc(O)cc3)C(=O)C2=O)N(CC2CCCCC2)C1=O ?
HIF-2a block: 3

How did CC(=O)Nc1ncnc2c1c(-c1ccc(Cl)cc1)nn2C(C)(C)C do in these assays?
TRPM1 prom inh: 5; Peg3 promoter: 28; Shn3 3UTR inh: 34; KKLEB cytotox: -16; CF NFkB inh: 38; HIF-2a block: 48*; HIF-2a conf: 43*; HIF-1a cs: 49

How did COc1ccc(CN2C(=O)CSCC2(C)C(=O)Nc2ccc3c(c2)OCCO3)cc1 (stereo unspecified) do in these assays?
HIF-2a block: -7
